Source: PubChem BioAssay (Tox21)
Values joined by “and” are separate entries in the source; they are usually repeats but may differ in a detail not shown here. Equal values may be shown once. Results filed as inconclusive are left out. Where a structure was tested more than once in an assay, its records may differ in their call. Active and inactive are the calls of the source. Unless noted, calls follow the shape of the dose curve; as a rule, active = well fitted curve in the direction sought with a large enough effect in the repeat runs; inconclusive = weak or mixed curves; inactive = no such curve, though single readings can be large; an effect the other way counts as inactive or inconclusive.

How the values were obtained:
[1] = target: Retinoic acid receptor RXR-alpha (Homo sapiens) (UniProt P19793); assay: qHTS assay to identify small molecule agonists of the RXR signaling pathway (AID 1159527; calls by dose curve; also: nearly all actives have a fitted effect of over 35% in size; also: potency is read from the fitted curve at half-maximal effect)
Outline: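 16 hr incubation of compound-treated RXR-alpha-UAS-bla HEK 293T cells (2% charcoal-stripped FBS, 37 C) preceded a 2 hr room-temperature LiveBLAzer FRET substrate step and blue/green fluorescence measurement.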

[2] = qHTS assay to identify small molecule agonists of the RXR signaling pathway - cell viability counter screen (AID 1159529); also: nearly all actives have a fitted effect of over 50% in size; also: potency is read from the fitted curve at half-maximal effect
Outline: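 In this parallel viability measure, GeneBLAzer RXR-alpha HEK 293T cells (2% charcoal-stripped FBS) were given a 5 hr preincubation, treated with compounds 16 hr at 37 C, and read by CellTiter-Glo luminescence.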

[3] = qHTS assay to identify small molecule antagonists of the retinoid acid receptor (RAR) signaling pathway - cell viability counter screen (AID 1159551); also: nearly all actives have a fitted effect of over 35% in size
Outline: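 ATP-based viability, C3RL4 cells, 6 h at 37 C with 1 uM final retinol co-added after compound; luminescence read 30 min post CellTiter-Glo, RT.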

[4] = qHTS assay to identify small molecule antagonists of the retinoic acid receptor (RAR) signaling pathway (AID 1159552; also: nearly all actives have a fitted effect of over 50% in size; also: potency is read from the fitted curve at half-maximal effect)
Outline: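 C3RL4 RARE-luc cells, overnight plating; retinol 1 uM final added right after compound; 6 hr 37 C; luciferase read at 30 min RT.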

[5] = qHTS assay to identify small molecule agonists of the retinoic acid receptor (RAR) signaling pathway (AID 1159553); also: potency is read from the fitted curve at half-maximal effect
Outline: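 Quantitative high-throughput format: the Tox21 10K library was tested on C3RL4 RARE-luciferase cells for 6 hr at 37 C and 5% CO2, with luminescence measured after a 30 min room-temperature reagent step.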

[6] = qHTS assay to identify small molecule antagonists of the estrogen related receptor (ERR) signaling pathway - cell viability counter screen (AID 1224818);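 also: series mostly up to about 46 µM; viability measured after 17.5 h of compound exposure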
Outline: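 Quantitative high-throughput viability counter screen in ERR cells. Compounds (DMSO) incubated 17.5 h at 37 C; read-out was CellTiter-Fluor fluorescence.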

[7] = qHTS assay to identify small molecule antagonists of the estrogen related receptor signaling pathway with the pleiotropic PPARgamma coactivator (PGC) cell viability counter screen (AID 1224822; also: series mostly up to about 46 µM)
Outline: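 Cytotoxicity in the PGC/ERR cell line is assessed with CellTiter-Fluor, read as fluorescence intensity 30 min after reagent addition, following 17.5 h compound treatment at 37 C.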

[8] = qHTS assay to identify small molecule antagonists of the estrogen related receptor (ERR) signaling pathway (AID 1224819; also: series mostly up to about 46 µM; nearly all actives have a fitted effect of over 50% in size)
Outline: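 ERR reporter cell line (NTP) plated at 2,000 cells/well, settled 6 h at 37C/5% CO2, then exposed to LOPAC compounds for 18 h at 37C. One-Glo luciferase luminescence read after 30 min at room temperature.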

[9] = qHTS assay to identify small molecule agonists of the estrogen related receptor (ERR) signaling pathway (AID 1224820)
Outline: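 After 6 h plating (2,000 cells/well) and 18 h compound treatment at 37 C, ERR cells were lysed with One-Glo and luminescence read after 30 min at room temperature.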

[10] = tested on: estrogen-related receptor alpha (ERRalpha) with PGC-1alpha coactivator, human; assay: qHTS assay to identify small molecule antagonists of the estrogen related receptor signaling pathway with the pleiotropic PPARgamma coactivator (PGC) (AID 1224821; calls by dose curve;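 also: series mostly up to about 46 µM; lower luminescence signal means antagonism of PGC/ERR signalling; nearly all actives have a fitted effect of over 50% in size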)
Outline: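 Luminescence from One-Glo luciferase reagent (30 min, room temperature) measured after 18 h compound treatment at 37 °C. Cells carry the PGC/ERR reporter and were seeded 6 h prior to dosing.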

Measured: Potency

Sequence of Retinoic acid receptor RXR-alpha (Homo sapiens) (P19793 whole entry, looked up): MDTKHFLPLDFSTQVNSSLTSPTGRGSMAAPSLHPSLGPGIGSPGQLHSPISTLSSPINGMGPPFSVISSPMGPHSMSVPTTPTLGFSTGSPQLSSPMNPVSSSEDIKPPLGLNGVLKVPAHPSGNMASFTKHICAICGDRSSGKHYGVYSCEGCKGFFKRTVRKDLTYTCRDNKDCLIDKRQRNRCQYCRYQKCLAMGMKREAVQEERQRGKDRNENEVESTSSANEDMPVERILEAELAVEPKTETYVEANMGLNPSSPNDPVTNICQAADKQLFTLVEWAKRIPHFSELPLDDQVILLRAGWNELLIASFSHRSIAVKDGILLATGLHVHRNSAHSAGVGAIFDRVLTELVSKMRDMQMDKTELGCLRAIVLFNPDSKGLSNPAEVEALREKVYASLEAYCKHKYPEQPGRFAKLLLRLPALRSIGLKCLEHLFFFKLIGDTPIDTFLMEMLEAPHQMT

CC1(C)O[C@@H]2[C@@H](CO[C@@]3(COS(N)(=O)=O)OC(C)(C)O[C@@H]23)O1
17.4 µM (active) and inactive: [1]
inactive: [2] | [3] | [4] | [5]

CC(=O)/C=C/C1=C(C)CCCC1(C)C
inactive: [1] | [2] | [3]

Cc1cccc2ccccc12
inactive: [1] | [2] | [3] | [4] | [5]

CO[C@H]1C=CO[C@@]2(C)Oc3c(C)c(O)c4c(O)c(c(/C=N/N5CCN(C)CC5)c(O)c4c3C2=O)NC(=O)/C(C)=C\C=C[C@H](C)[C@H](O)[C@@H](C)[C@@H](O)[C@@H](C)[C@H](OC(C)=O)[C@@H]1C
inactive: [1] | [2] | [3] | [4] | [5]

CCn1cc(C(=O)O)c(=O)c2ccc(C)nc21
inactive: [1] | [2] | [3] | [4] | [5]

COc1ccc(O)cc1
inactive: [1] | [2] | [3]

COc1cc(C=O)ccc1O
inactive: [1] | [2] | [3] | [4] | [5]

CCCCCCCCCCCCCCCCCC(=O)OCC(O)CO (stereo not given)
inactive: [1] | [2] | [3] | [4] | [5]

CN(C)Cc1cc(CN(C)C)c(O)c(CN(C)C)c1
inactive: [1] | [2] | [3] | [4] | [5]

CCOCCO
inactive: [1] | [2] | [3] | [4] | [5]

Cc1c(N(C)C)c(=O)n(-c2ccccc2)n1C
inactive: [1] | [2] | [3]

COC(=O)c1ccc(O)cc1
inactive and 6.16 µM (active): [1]
inactive: [2] | [3] | [4] | [5]

NCCNc1cccc2ccccc12
inactive: [1] | [2] | [3]
active: [4] 30.6 µM and 23.7 µM

CN(C)C=O
inactive: [1] | [2] | [3] | [4] | [5]

C[C@]12C=CC(=O)C=C1CC[C@@H]1[C@@H]2C(=O)C[C@@]2(C)[C@H]1CC[C@]2(O)C(=O)CO
inactive: [1] | [2] | [3] | [4] | [5]

CCCCOCCOCCOC(C)=O
inactive: [1] | [2] | [3] | [4] | [5]

C=C(C)C(N)=O
inactive: [1] | [2] | [3] | [4] | [5]

C=C(C)OC(C)=O
inactive: [1] | [2] | [3] | [4] | [5]

Cc1c(N(C)CS(=O)(=O)O)c(=O)n(-c2ccccc2)n1C
inactive: [1] | [2] | [3] | [4] | [5]

CC(C)=CCC/C(C)=C/CO
inactive: [1] | [2] | [3]

CCCCCCCC(=O)OCC(O)CO (stereo not given)
inactive: [1] | [2] | [3] | [4] | [5]

C1CNCCN1
11.3 µM (active) and inactive: [1]
inactive: [2] | [3] | [4] | [5]

CC(=O)CCC(C)C
inactive: [1] | [2] | [3] | [4] | [5]

O=C(O)CCCCC1CCSS1 (stereo not given)
inactive: [1] | [2] | [3]

NC(=O)c1ccc([N+](=O)[O-])cc1Cl
inactive: [1] | [2] | [3] | [4] | [5]

CCc1cc(C(N)=S)ccn1
inactive: [1] | [2] | [3] | [4] | [5]

CCCCCCCCOc1ccc(C(=O)c2ccccc2)c(O)c1
inactive: [1] | [2] | [3] | [4] | [5]

C#C[C@]1(O)CC[C@H]2[C@@H]3CCC4=CC(=O)CC[C@@H]4[C@H]3CC[C@@]21CC
inactive: [1] | [2] | [3]

C=CC(=O)NC(C)(C)CS(=O)(=O)O
inactive: [1] | [2] | [3] | [4] | [5]

COC(=O)C1CCC(C(=O)OC)CC1 (stereo not given)
inactive: [1] | [2] | [3] | [4] | [5]

COc1cc(O)c(C(=O)c2ccccc2)cc1S(=O)(=O)O
inactive: [1] | [2] | [3] | [4] | [5]

NC(N)=NC(N)=NCCc1ccccc1
inactive: [1] | [2] | [3] | [4] | [5]

CCCCC/C(C=O)=C\c1ccccc1
inactive: [1] | [2] | [3] | [4] | [5]

Cc1cccc(C)c1O
inactive: [1] | [2] | [3] | [4] | [5]

O=[N+]([O-])c1ccc(O)cc1
inactive: [1] | [2] | [3] | [4] | [5]

C/C=C/c1ccc(O)c(OC)c1
inactive: [1] | [2] | [3] | [4] | [5]

C#C[C@]1(O)CC[C@H]2[C@@H]3CCc4cc(O)ccc4[C@H]3CC[C@@]21C
inactive: [1] | [2] | [3] | [4] | [5]

Nc1cccc(N)c1
inactive: [1] | [2] | [3] | [4] | [5]

CC(C)CC(C)CC(O)CC(C)C (stereo not given)
inactive: [1] | [2] | [3] | [4] | [5]

O=c1cc[nH]c(=O)[nH]1
inactive: [1] | [2] | [3] | [4] | [5]

O=C(O)CN(CC(=O)O)CC(=O)O
inactive: [1] | [2] | [3] | [4] | [5]

c1ccc2[nH]c(-c3cscn3)nc2c1
active: [5] 8.69 µM and 2.43 µM and 5.31 µM
inactive: [2] | [3] | [4]
1.1 µM (active) and inactive: [1]

CCCCCCCCCCCCCC(=O)OC(C)C
inactive: [1] | [2] | [3] | [4] | [5]

O=C1CCCCCN1
inactive: [1] | [2] | [3] | [4] | [5]

OCCCc1ccccc1
inactive: [1] | [2] | [3] | [4] | [5]

CC1=NN(c2ccccc2)C(=O)C1
inactive: [1] | [2] | [3] | [4] | [5]

C=CCOC(=O)CC(C)C
inactive: [1] | [2] | [3] | [4] | [5]

CCCCOC(=O)CCCCCCCCC(=O)OCCCC
inactive: [1] | [2] | [3] | [4] | [5]

COC(=O)c1ccc(C=O)cc1
inactive: [1] | [2] | [3] | [4] | [5]

COc1ccccc1NC(=O)CC(C)=O
inactive: [1] | [2] | [3] | [4] | [5]

COc1ccc(C(=O)c2ccccc2)c(O)c1
active: [5] 61.1 µM and 23.7 µM
inactive: [1] | [2] | [3] | [4]

COCC(C)N (stereo not given)
inactive: [1] | [2] | [3] | [4] | [5]

CCN1CCCC1=O
inactive: [1] | [2] | [3] | [4] | [5]

OC[C@@H](O)[C@@H](O)[C@H](O)[C@H](O)CO
inactive: [1] | [2] | [3] | [4] | [5]

CCCCOCCOCCSC#N
inactive: [1] | [2] | [3] | [4] | [5]

CCCCNC(=O)NS(=O)(=O)c1ccc(N)cc1
inactive: [1] | [2] | [3] | [4] | [5]

COCCOCCOC
inactive: [1] | [2] | [3] | [4] | [5]

O=C(OCc1ccccc1)c1ccccc1
active: [5] 2.43 µM and 29.8 µM
inactive: [1] | [2] | [3] | [4]

COC1=CC(=O)C[C@@H](C)[C@]12Oc1c(Cl)c(OC)cc(OC)c1C2=O
inactive: [1] | [2] | [3] | [5]
active: [4] 9.6 µM

Nc1ccc(N=Nc2ccccc2)c(N)n1
active: [5] 1.23 µM and 969 nM and 2.37 µM
inactive: [1] | [2] | [3] | [4]

CC1=C(/C=C/C(C)=C/C=C/C(C)=C/C(=O)O)C(C)(C)CCC1
inactive: [2] | [3] | [4] | [6] | [7]
active: [5] 19.4 nM and 9.7 nM and 84.1 nM

CC(=O)c1ccc(S(=O)(=O)NC(=O)NC2CCCCC2)cc1
not listed: [8] | [9] | [10]
inactive: all other assays above

NC(=O)N/N=C/c1ccc([N+](=O)[O-])o1
inactive and 13.8 µM (active): [1]
not listed: [4] | [5] | [6]
inactive: all other assays above

NC(=O)OCC(COC(N)=O)c1ccccc1
not listed: [8] | [9] | [10]
inactive: all other assays above

O=C1OC(c2ccc(O)cc2)(c2ccc(O)cc2)c2ccccc21
19.4 µM (active) and inactive: [2]
48.6 µM (active) and inactive: [4]
inactive: [3] | [5]

CC(C)(C)CC(C)(C)c1ccc(O)c(-n2nc3ccccc3n2)c1
inactive: [3] | [4] | [5]

CN/C(=C\[N+](=O)[O-])NCCSCc1ccc(CN(C)C)o1
not listed: [8] | [9] | [10]
inactive: all other assays above

N[C@@H](Cc1c[nH]c2ccc(O)cc12)C(=O)O
not listed: [8] | [9] | [10]
inactive: all other assays above
